# From PubChem BioAssay (Tox21)
# Results filed as inconclusive are left out. Entries that show only a call come without a potency. Some structures have more than one record in an assay (separate samples or runs), and their calls can disagree. Activity calls are given as the source filed them. Unless noted, calls come from the whole dose curve; as a rule, active = well fitted curve in the direction sought with a large enough effect in the repeat runs; inconclusive = weak or mixed curves; inactive = no such curve, though single readings can be large; an effect the other way counts as inactive or inconclusive.
# What was measured:
# [1] = qHTS assay to identify small molecule antagonists of the thyroid receptor (TR) signaling pathway - cell viability counter screen (AID 743064); note: nearly all actives have a fitted effect of over 50% in size; note: potency is the fitted concentration of half-maximal effect
# Outline: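 GH3.TRE-Luc rat pituitary cells dosed after 4 hr plating, co-stimulated with T3 at 1 nM final, incubated 23.5 h at 37 C. Viability measured in the same wells by CellTiter-Fluor fluorescence after 30 min further at 37 C.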
# [2] = qHTS assay to identify small molecule antagonists of the thyroid receptor (TR) signaling pathway (AID 743065); note: nearly all actives have a fitted effect of over 55% in size; note: potency is the fitted concentration of half-maximal effect
# Outline: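 GH3.TRE-Luc rat pituitary cells (two TREs driving luciferase) were dosed with compound, then stimulated with 1 nM T3 (final) for 23.5 h at 37 C. ONE-Glo luminescence was the read-out, with CellTiter-Fluor fluorescence as the cytotoxicity counter-screen.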
# [3] = tested on: thyroid hormone receptor (rat, GH3 cells); experiment: qHTS assay to identify small molecule agonists of the thyroid receptor (TR) signaling pathway (AID 743066; calls by dose curve)
# [4] = molecular target: Estrogen receptor (Homo sapiens) (UniProt P03372); experiment: qHTS assay to identify small molecule antagonists of the estrogen receptor alpha (ER-alpha) signaling pathway (AID 743069; active = well fitted curve in the direction sought with a large enough effect in the signal ratio in the repeat runs, not every such curve was filed as active; the % refers to the signal ratio)
# Chain of Estrogen receptor (Homo sapiens) (P03372 whole entry, looked up): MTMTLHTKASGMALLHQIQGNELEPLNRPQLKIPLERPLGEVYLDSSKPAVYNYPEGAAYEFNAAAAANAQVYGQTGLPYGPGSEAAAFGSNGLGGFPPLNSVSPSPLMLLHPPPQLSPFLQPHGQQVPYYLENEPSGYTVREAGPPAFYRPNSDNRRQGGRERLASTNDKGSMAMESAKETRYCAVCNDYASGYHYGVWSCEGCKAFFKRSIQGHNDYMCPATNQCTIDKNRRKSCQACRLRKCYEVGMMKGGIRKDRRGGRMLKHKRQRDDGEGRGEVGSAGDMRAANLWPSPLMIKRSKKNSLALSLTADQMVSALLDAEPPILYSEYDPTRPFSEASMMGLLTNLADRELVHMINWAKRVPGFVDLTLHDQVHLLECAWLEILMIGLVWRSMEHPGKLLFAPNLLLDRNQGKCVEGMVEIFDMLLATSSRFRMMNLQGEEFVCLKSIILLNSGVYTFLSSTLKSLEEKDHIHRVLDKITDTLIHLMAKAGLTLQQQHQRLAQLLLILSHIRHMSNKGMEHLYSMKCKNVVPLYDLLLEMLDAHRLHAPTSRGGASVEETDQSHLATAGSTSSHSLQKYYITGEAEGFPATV
# Outline: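 Reporter cells (ER-alpha-bla, HEK293 background) are conditioned overnight in stripped-serum medium (2% charcoal-stripped FBS). Compound and 17beta-estradiol exposure runs 18 hr at 37C, 5% CO2.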
# [5] = qHTS assay to identify small molecule antagonists of the estrogen receptor alpha (ER-alpha) signaling pathway - cell viability counter screen (AID 743074; calls by dose curve;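 note: HEK293 cells carrying ER-alpha-UAS-bla reporter stimulated with 17beta-estradiol; nearly all actives have a fitted effect of over 45% in size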)
# [6] = molecular target: Estrogen receptor (Homo sapiens) (UniProt P03372); experiment: qHTS assay to identify small molecule agonists of the estrogen receptor alpha (ER-alpha) signaling pathway (AID 743075; calls by dose curve;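 note: HEK293 GripTite cells with ER-alpha and UAS-driven beta-lactamase reporter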; note: potency is the fitted concentration of half-maximal effect)
# [7] = molecular target: Estrogen receptor (Homo sapiens) (UniProt P03372); experiment: qHTS assay to identify small molecule agonists of the estrogen receptor alpha (ER-alpha) signaling pathway using the BG1 cell line (AID 743079); note: nearly all actives have a fitted effect of over 20% in size; note: potency is the fitted concentration of half-maximal effect
# [8] = qHTS assay to identify small molecule antagonists of the estrogen receptor alpha (ER-alpha) signaling pathway using the BG1 cell line (AID 743080; calls by dose curve;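 note: BG1 cells stimulated with 17beta-estradiol alongside compound; series mostly up to about 70 µM; nearly all actives have a fitted effect of over 25% in size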)
# Outline: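 Luminescence from a 4×ERE-luciferase reporter in BG1-Luc-4E2 cells served as read-out. Cells, pre-cultured 5 days in stripped-serum phenol-red-free medium, were exposed to compound with 17beta-estradiol co-stimulation for 21.5 h at 37 C.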
# [9] = qHTS assay to identify small molecule antagonists of the estrogen receptor alpha (ER-alpha) signaling pathway using the BG1 cell line - cell viability counter screen (AID 743081);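 note: compound given together with 17beta-estradiol as the ER stimulus; series mostly up to about 70 µM; nearly all actives have a fitted effect of over 45% in size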
# Aromatase (Homo sapiens) = Aromatase (Homo sapiens) (UniProt P11511); experiment: qHTS assay to identify aromatase inhibitors (AID 743083); note: series mostly up to about 70 µM; nearly all actives have a fitted effect of over 55% in size
# Chain of Aromatase (Homo sapiens) (P11511 whole entry, looked up): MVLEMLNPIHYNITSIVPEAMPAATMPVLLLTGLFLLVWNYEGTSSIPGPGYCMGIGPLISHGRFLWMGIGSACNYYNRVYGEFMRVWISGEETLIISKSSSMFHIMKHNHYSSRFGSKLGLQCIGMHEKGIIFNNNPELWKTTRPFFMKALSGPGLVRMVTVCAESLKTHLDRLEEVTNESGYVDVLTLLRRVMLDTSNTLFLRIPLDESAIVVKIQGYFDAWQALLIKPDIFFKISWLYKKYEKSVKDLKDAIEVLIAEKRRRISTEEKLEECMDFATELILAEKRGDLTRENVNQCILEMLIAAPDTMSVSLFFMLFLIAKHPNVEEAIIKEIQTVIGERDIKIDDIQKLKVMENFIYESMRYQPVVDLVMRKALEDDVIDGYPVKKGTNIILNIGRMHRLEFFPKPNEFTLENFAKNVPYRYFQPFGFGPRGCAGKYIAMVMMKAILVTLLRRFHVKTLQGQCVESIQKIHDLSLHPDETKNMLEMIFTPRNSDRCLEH
# [10] = qHTS assay to identify aromatase inhibitors - cell viability counter screen (AID 743084);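 note: cells stimulated with testosterone during compound exposure; nearly all actives have a fitted effect of over 55% in size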
# [11] = molecular target: Aryl hydrocarbon receptor (Homo sapiens) (UniProt P35869); experiment: qHTS assay to identify small molecule that activate the aryl hydrocarbon receptor (AhR) signaling pathway (AID 743085);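 note: HG2L7.5c1 human HepG2 liver cells with stably integrated DRE-driven firefly reporter; series mostly up to about 70 µM; nearly all actives have a fitted effect of over 15% in size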
# Chain of Aryl hydrocarbon receptor (Homo sapiens) (P35869 whole entry, looked up): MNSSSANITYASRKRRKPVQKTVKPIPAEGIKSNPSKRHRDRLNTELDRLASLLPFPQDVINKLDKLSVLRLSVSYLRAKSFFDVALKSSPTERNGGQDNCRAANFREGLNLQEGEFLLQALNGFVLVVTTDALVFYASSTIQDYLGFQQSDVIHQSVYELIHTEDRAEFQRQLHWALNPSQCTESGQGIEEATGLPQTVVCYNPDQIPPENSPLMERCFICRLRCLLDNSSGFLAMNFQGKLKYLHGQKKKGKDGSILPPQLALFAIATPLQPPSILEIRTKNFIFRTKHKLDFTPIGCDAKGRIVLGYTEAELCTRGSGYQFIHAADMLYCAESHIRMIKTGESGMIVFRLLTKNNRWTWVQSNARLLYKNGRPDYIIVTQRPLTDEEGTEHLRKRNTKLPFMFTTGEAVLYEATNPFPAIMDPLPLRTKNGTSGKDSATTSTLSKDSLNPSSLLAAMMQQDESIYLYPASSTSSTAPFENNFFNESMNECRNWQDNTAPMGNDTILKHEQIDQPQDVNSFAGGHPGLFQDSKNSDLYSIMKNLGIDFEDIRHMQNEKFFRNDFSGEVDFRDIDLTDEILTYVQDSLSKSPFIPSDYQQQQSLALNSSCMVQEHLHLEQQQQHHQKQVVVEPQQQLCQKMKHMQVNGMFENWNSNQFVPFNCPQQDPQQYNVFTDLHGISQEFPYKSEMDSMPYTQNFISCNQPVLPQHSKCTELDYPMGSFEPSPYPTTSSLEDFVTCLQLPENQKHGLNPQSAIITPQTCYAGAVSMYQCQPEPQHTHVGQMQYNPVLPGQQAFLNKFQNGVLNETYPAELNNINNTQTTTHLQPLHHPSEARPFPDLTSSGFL
# Outline: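 HepG2 cells stably carrying a 20-DRE firefly luciferase reporter (HG2L7.5c1) treated with compound for 24 hr at 37C. Luciferase read by ONE-Glo luminescence, with CellTiter-Fluor viability read first.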
# [12] = qHTS assay to identify small molecule that activate the aryl hydrocarbon receptor (AhR) signaling pathway - cell viability counter screen (AID 743086);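 note: HepG2 liver cells carrying the AhR DRE luciferase reporter; series mostly up to about 70 µM; nearly all actives have a fitted effect of over 45% in size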
# Outline: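 HepG2-AhR-luc (HG2L7.5c1) cells, 4000/well, treated 24 h at 37 C with compound; viability measured as CellTiter-Fluor fluorescence after 30 min in the same wells as the luciferase read.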
# [13] = qHTS assay to identify small molecule antagonists of the peroxisome proliferator-activated receptor gamma (PPARg) signaling pathway - cell viability counter screen (AID 743194); note: nearly all actives have a fitted effect of over 55% in size
# Outline: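 Cytotoxicity counter screen in PPARg-bla HEK293H cells, same wells as reporter assay. Compounds plus 50 nM rosiglitazone (final) for 17 h at 37 C, then viability read by CellTiter-Glo luminescence.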
# [14] = qHTS assay for small molecule agonists of the antioxidant response element (ARE) signaling pathway (AID 743202; active = well fitted activation curve with a large enough effect in the signal ratio in the repeat runs, not every such curve was filed as active; the % refers to the signal ratio)
# Outline: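 Agonist mode reporter screen: HepG2 cells with ARE-controlled beta-lactamase are incubated with test compounds for 16 h at 37 C, and beta-lactamase activity is measured as fluorescence of cleaved B/G FRET substrate.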
# [15] = qHTS assay for small molecule agonists of the antioxidant response element (ARE) signaling pathway - cell viability counter screen (AID 743203; calls by dose curve; note: nearly all actives have a fitted effect of over 55% in size)
# Outline: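 Seeded at 2,000 cells/well, ARE-bla HepG2 cells were incubated 5 hrs before compound addition. After 16 hrs of treatment at 37C with 5% CO2, CellTiter-Glo reagent was added and luminescence read 30 min later.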
# [16] = qHTS assay for small molecule activators of the heat shock response signaling pathway - cell viability counter screen (AID 743209); note: nearly all actives have a fitted effect of over 50% in size
# Outline: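 First, HSE-bla HeLa cells were seeded at 1500 cells/well and kept overnight at 37 C. Next, compounds were pinned in and incubated 5 h. After the FRET substrate step, CellTiter-Glo was added and luminescence read 30 min later.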
# [17] = qHTS assay for small molecule activators of the heat shock response signaling pathway (AID 743210; active = well fitted activation curve with a large enough effect in the signal ratio in the repeat runs, with a control signal flat, not every such curve was filed as active; the % refers to the signal ratio;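 note: HeLa cells with beta-lactamase reporter driven by heat shock elements; series mostly up to about 63 µM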)
# Outline: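 Quantitative high-throughput format using an engineered HeLa line in which heat shock response elements drive beta-lactamase; after 5 h with compound, cells received a B/G FRET substrate and fluorescence was read.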
# [18] = molecular target: Peroxisome proliferator-activated receptor gamma (Homo sapiens) (UniProt P37231); experiment: qHTS assay to identify small molecule agonists of the peroxisome proliferator-activated receptor gamma (PPARg) signaling pathway (AID 743094; active = well fitted activation curve with a large enough effect in the signal ratio in the repeat runs, not every such curve was filed as active; the % refers to the signal ratio)
# Chain of Peroxisome proliferator-activated receptor gamma (Homo sapiens) (P37231 whole entry, looked up): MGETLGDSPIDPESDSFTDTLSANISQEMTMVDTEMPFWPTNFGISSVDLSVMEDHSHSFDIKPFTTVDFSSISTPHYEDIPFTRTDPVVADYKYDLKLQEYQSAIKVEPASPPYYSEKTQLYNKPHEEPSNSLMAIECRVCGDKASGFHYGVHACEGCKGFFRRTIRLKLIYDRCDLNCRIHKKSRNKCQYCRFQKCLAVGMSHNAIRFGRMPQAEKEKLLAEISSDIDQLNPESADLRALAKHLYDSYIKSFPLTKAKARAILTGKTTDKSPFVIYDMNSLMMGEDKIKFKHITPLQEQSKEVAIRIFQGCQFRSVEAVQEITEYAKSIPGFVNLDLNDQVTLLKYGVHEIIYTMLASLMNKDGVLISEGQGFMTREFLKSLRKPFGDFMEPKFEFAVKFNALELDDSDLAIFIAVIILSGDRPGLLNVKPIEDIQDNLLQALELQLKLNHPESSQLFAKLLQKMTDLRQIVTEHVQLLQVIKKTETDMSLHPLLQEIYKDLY
# Outline: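 Quantitative HTS agonist mode: stable HEK293H line with UAS-beta-lactamase reporter under PPARg control, 17 h compound exposure at 37C, fluorescence after 1 h FRET substrate loading at room temperature.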
# [19] = molecular target: Peroxisome proliferator-activated receptor gamma (Homo sapiens) (UniProt P37231); experiment: qHTS assay to identify small molecule antagonists of the peroxisome proliferator-activated receptor gamma (PPARg) signaling pathway (AID 743191; calls by dose curve; note: series mostly up to about 63 µM; nearly all actives have a fitted effect of over 30% in size)
# Outline: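 GeneBLAzer PPARg UAS-bla HEK293H cells, 5 h post-plating, exposed to compounds 17 h at 37C. LiveBLAzer B/G FRET substrate added for 1 h at room temperature; beta-lactamase reporter read by fluorescence intensity.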
Structure (SMILES),Potency [1],Potency [2],outcome [3],outcome [4],outcome [5],Potency [6],Potency [7],outcome [8],Potency [9],Potency (Aromatase (Homo sapiens)),Potency [10],Potency [11],Potency [12],outcome [13],Potency [14],Potency [15],outcome [16],outcome [17],outcome [18],Potency [19]
O=C1CCCCCCCCCCCN1,inactive,inactive,inactive,inactive,inactive,inactive,inactive,inactive,inactive,inactive,inactive,inactive,inactive,inactive,inactive,inactive,inactive,inactive,,
CCOC(=O)[C@H](CCc1ccccc1)N[C@@H](C)C(=O)N1[C@H](C(=O)O)C[C@@H]2CCC[C@@H]21,inactive,inactive,inactive,inactive,inactive,inactive,inactive,inactive,inactive,inactive,inactive,,inactive,inactive,inactive,inactive,inactive,inactive,inactive,inactive
c1ccc([C@H]2CN3CCSC3=N2)cc1,inactive,inactive,inactive,inactive,inactive,0.0601 µM [fluorescent] (active),11.9 µM (active),inactive,inactive,inactive,inactive,inactive,inactive,inactive,inactive,inactive,inactive,inactive,inactive,
N[C@H]1CN(c2c(F)cc3c(=O)c(C(=O)O)cn(C4C[C@H]4F)c3c2Cl)CC12CC2 (stereo partly specified),inactive,inactive,inactive,inactive,inactive,inactive,inactive,inactive,,inactive,inactive,inactive,inactive,inactive,,inactive,inactive,inactive,inactive,
O=c1n(CCO)c(=O)n(CCO)c(=O)n1CCO,inactive,inactive,inactive,,inactive,inactive,inactive,inactive,inactive,inactive,inactive,inactive,inactive,inactive,,inactive,inactive,inactive,inactive,inactive
CC(C)(C)NCCNC(C)(C)C,inactive,inactive,inactive,,inactive,inactive,inactive,inactive,inactive,inactive,inactive,inactive,inactive,inactive,inactive,inactive,inactive,inactive,inactive,inactive
C[C@@H]1CCN(C(=O)[C@H](CCCN=C(N)N)NS(=O)(=O)c2cccc3c2NC[C@H](C)C3)[C@@H](C(=O)O)C1,inactive,inactive,inactive,,inactive,inactive,inactive,inactive,inactive,inactive,inactive,inactive,inactive,inactive,inactive,inactive,inactive,inactive,inactive,inactive
Cc1ccc(Cl)cc1Cl,inactive,inactive,inactive,inactive,inactive,inactive,inactive,,inactive,inactive,inactive,inactive,inactive,inactive,inactive,inactive,inactive,inactive,,
CC(C(=O)O)c1ccc(CC2CCCC2=O)cc1 (stereo unspecified),inactive,inactive,inactive,,inactive,inactive,inactive,inactive,inactive,inactive,inactive,inactive,inactive,inactive,inactive,inactive,inactive,,inactive,inactive
CN(C)CCCNCCCN(C)C,inactive,inactive,inactive,,inactive,inactive,inactive,inactive,inactive,inactive,inactive,inactive,inactive,,inactive,inactive,inactive,inactive,inactive,inactive
CC1(C)CO[C@@H](CC(=O)O)CN1,inactive,inactive,inactive,inactive,inactive,inactive,inactive,,inactive,inactive,inactive,inactive,inactive,inactive,inactive,inactive,inactive,,,
CC(C)OC(=O)c1ccccc1,inactive,inactive,inactive,inactive,,inactive,inactive,inactive,inactive,inactive,inactive,inactive,inactive,inactive,inactive,inactive,inactive,inactive,,
CC(C[N+](C)(C)C)OC(N)=O (stereo unspecified),inactive,inactive,inactive,,inactive,inactive,inactive,,inactive,inactive,inactive,inactive,inactive,inactive,inactive,inactive,inactive,inactive,inactive,inactive
O=C(O)Cc1ccc(CCNS(=O)(=O)c2ccc(Cl)cc2)cc1,inactive,inactive,inactive,inactive,inactive,inactive,inactive,,inactive,inactive,inactive,inactive,inactive,inactive,inactive,inactive,,inactive,,inactive
NC(=O)c1ccc(N)cc1,inactive,inactive,inactive,inactive,,inactive,,inactive,inactive,inactive,inactive,,inactive,inactive,,inactive,inactive,inactive,inactive,inactive
CC(=O)OC/C=C(\C)CC/C=C(\C)CCC=C(C)C,inactive,inactive,inactive,inactive,inactive,inactive,inactive,,inactive,inactive,inactive,,inactive,inactive,,inactive,inactive,,inactive,inactive

Structure (SMILES),Potency [1],Potency [2],outcome [3],outcome [4],outcome [5],Potency [6],Potency [7],outcome [8],Potency [9],Potency (Aromatase (Homo sapiens)),Potency [10],Potency [11],Potency [12],outcome [13],Potency [14],Potency [15],outcome [16],outcome [17],outcome [18],Potency [19]
O=C1OC(=O)C2CCCCC12 (stereo unspecified),inactive,inactive,inactive,,inactive,inactive,inactive,inactive,inactive,inactive,inactive,inactive,inactive,inactive,,inactive,inactive,inactive,inactive,inactive
CS(=O)(=O)O,inactive,inactive,inactive,inactive,inactive,inactive,inactive,,inactive,inactive,inactive,inactive,inactive,inactive,inactive,inactive,inactive,inactive,,
CN(C)CCCSc1ccccc1NC(=O)/C=C/c1ccccc1,26.6 µM (active),23.7 µM (active),inactive,inactive,,inactive,inactive,,,inactive,inactive,,inactive,inactive,inactive,inactive,inactive,inactive,inactive,
CCOC(=O)Nc1ccc(NCc2ccc(F)cc2)nc1N,inactive,inactive,inactive,,inactive,inactive,3.35 µM (active) and inactive,inactive,inactive,,inactive,,inactive,inactive,,inactive,inactive,inactive,,inactive
CCOC(=O)c1ccc(C)cc1,inactive,inactive,inactive,inactive,,inactive,inactive,inactive,inactive,inactive,inactive,inactive,inactive,inactive,inactive,inactive,inactive,inactive,,
C=C1CC[C@H]2C[C@@H]1C2(C)C,inactive,inactive,inactive,inactive,inactive,inactive,inactive,,inactive,inactive,inactive,,inactive,inactive,inactive,inactive,inactive,inactive,,
NC(=O)Nc1ccccc1,inactive,inactive,inactive,,inactive,inactive,inactive,inactive,inactive,inactive,inactive,inactive,inactive,,,inactive,inactive,inactive,,
N=C(N)c1ccc(OCCCOc2ccc(C(=N)N)cc2)cc1,inactive,inactive,inactive,inactive,,inactive,inactive,,inactive,,inactive,inactive,,inactive,,inactive,inactive,inactive,inactive,inactive
NS(=O)(=O)c1cc2c(cc1Cl)NC(C1CC3C=CC1C3)NS2(=O)=O (stereo unspecified),inactive,inactive,inactive,inactive,inactive,inactive,inactive,,inactive,inactive,inactive,inactive,inactive,inactive,inactive,inactive,inactive,inactive,,
CC1(C)C(O)C(C)(C)C1O (stereo unspecified),inactive,inactive,inactive,,inactive,inactive,inactive,inactive,inactive,inactive,inactive,inactive,inactive,inactive,inactive,inactive,inactive,inactive,,inactive
C=C(C)CS(=O)(=O)O,inactive,inactive,inactive,,inactive,inactive,inactive,inactive,inactive,inactive,inactive,inactive,inactive,inactive,,inactive,inactive,inactive,,inactive
O=Cc1cccc([N+](=O)[O-])c1,inactive,inactive,inactive,inactive,,inactive,inactive,,inactive,inactive,inactive,inactive,inactive,inactive,,inactive,inactive,inactive,,inactive
O=C(O)c1ccccc1OP(=O)(O)O,inactive,inactive,inactive,inactive,inactive,inactive,inactive,,inactive,inactive,inactive,inactive,inactive,inactive,inactive,,inactive,inactive,,inactive
CCc1nccnc1CC,inactive,inactive,inactive,inactive,inactive,inactive,,inactive,inactive,inactive,inactive,inactive,inactive,inactive,,inactive,inactive,inactive,,inactive
Cc1c(O)cccc1O,inactive,inactive,inactive,,inactive,inactive,inactive,inactive,inactive,inactive,inactive,,inactive,inactive,,inactive,inactive,inactive,inactive,inactive
Cc1c(NC(C)C)c(=O)n(-c2ccccc2)n1C,inactive,inactive,inactive,inactive,,inactive,inactive,,inactive,inactive,inactive,inactive,inactive,inactive,,inactive,inactive,inactive,inactive,inactive
